TDP1 cell noCPT: qHTS for Inhibitors of human tyrosyl-DNA phosphodiesterase 1 (TDP1): qHTS in cells in absence of CPT; DT40 Tdp1-/- hTDP1 cells, no CPT, ATP luminescence, 48 h; Potency, µM (titrated, usually from 46.2 µM), actives largely listed as inhibitors; hit rate 15% among 420,000; AID 686978, 2013; also: nearly all actives have a fitted effect of over 55% in size
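Camptothecin absent (DMSO only). Human TDP1-complemented DT40 knockout cells, 400 cells/well, 37 °C for minimum 48 hr; ATP measured via CellTiter-Glo, 30 min dark incubation, luminescence.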
TDP1 cell CPT: growth inhibition of DT40 Tdp1-/-;hTDP1 cells with camptothecin (screen for TDP1 inhibitors) | chicken DT40 Tdp1-/-;hTDP1 cells + 20 nM CPT, ATP luminescence, 48 h | Potency, µM (top dose mostly 46.2 µM), usual class: inhibitors | hit rate 12% among 420,000 | AID 686979; also: nearly all actives have a fitted effect of over 55% in size
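Cell growth measured by CellTiter-Glo luminescence after a minimum 48 h, 37 C compound exposure with 20 nM CPT in Tdp1-knockout DT40 cells stably expressing hTDP1, seeded 400/well; qHTS titration format.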
IL1B secr inh: blocks inflammasome-driven IL-1 beta release; THP-1 LPS/ATP IL-1B secretion, AlphaLISA, 16 h; hits give low values; activity change, % at 57.5 µM; hit rate 4.7% among 360,000; AID 743279; in the data active = activity change below about -50%; inconclusive = mostly about -30% to -49%
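THP-1 cells pretreated 1 hr with compounds (up to 57.5 uM final), then stimulated with LPS (250 ng/mL final) plus ATP (1.25 mM final); secreted IL-1B measured by AlphaLISA after 16 hr, decreased signal indicating inhibition.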
HT1080-NT tox: kills 2HG-producing HT-1080-NT fibrosarcoma cells; HT-1080-NT fibrosarcoma viability, CellTiter-Glo ATP luminescence, 48 h; Potency, µM (titrated, usually from 46.1 µM), usual class: cytotoxic; hit rate 1.6% among 360,000;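 also: NT is the 2HG producing partner of a matched IDH1 knockdown line; nearly all actives have a fitted effect of over 55% in size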
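Luminescent CellTiter-Glo readout after 48 hours of compound exposure at 37 degrees C defined viability of HT-1080-NT cells. Activity was normalized to DMSO wells and cell-free media wells; concentration-response curves were fitted and assigned curve classes.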
HT1080 IDH1KD tx: kills HT-1080 cells with IDH1 knockdown. HT-1080 IDH1 knockdown viability, ATP luminescence, 48 h. Potency, µM (highest dose often 46.1 µM), actives largely listed as cytotoxic. hit rate 2% among 360,000. AID 686971
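Viability of IDH1-knockdown HT-1080 fibrosarcoma cells was assessed by CellTiter-Glo after 48 h at 37 °C with titrated compound; concentration-effect curves were classified by fit quality and response size.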
12-LOX inh: inhibitors of human 12S-lipoxygenase ALOX12; P18054; purified 12hLO, xylenol orange hydroperoxide absorbance; Potency, µM (series often up to 108 µM), most hits filed as inhibitors; hit rate 1.1% among 580,000; AID 1671190
Target sequence (P18054 whole entry, looked up): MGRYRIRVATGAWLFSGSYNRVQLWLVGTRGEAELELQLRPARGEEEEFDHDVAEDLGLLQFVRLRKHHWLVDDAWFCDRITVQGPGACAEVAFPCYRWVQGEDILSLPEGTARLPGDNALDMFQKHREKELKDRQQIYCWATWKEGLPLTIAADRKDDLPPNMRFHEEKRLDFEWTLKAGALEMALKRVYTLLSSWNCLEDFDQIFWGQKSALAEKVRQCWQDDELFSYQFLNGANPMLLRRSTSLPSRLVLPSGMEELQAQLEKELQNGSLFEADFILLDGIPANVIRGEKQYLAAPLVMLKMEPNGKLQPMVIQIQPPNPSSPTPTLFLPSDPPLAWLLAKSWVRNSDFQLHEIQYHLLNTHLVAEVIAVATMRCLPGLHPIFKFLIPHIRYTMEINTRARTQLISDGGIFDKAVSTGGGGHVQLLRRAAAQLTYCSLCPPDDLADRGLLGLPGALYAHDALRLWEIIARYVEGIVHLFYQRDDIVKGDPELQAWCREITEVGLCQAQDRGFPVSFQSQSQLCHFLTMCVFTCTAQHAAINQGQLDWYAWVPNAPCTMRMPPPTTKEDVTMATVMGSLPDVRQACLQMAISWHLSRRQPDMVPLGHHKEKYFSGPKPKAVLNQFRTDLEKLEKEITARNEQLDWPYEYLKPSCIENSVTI
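Purified human 12hLO at 150 nM in 25 mM Hepes, 0.01% Triton X-100, pH 7.0, preincubated 15 min at room temperature with compound. Reaction started with 40 uM arachidonic acid, 30 min at room temperature. Hydroperoxide measured by Fe-xylenol orange, 573/405 nm absorbance ratio.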
Numbers stand for hits. Shown is part of a subset that was picked to be rich in hits. Unless noted, calls follow the shape of the dose curve; as a rule, active = well fitted curve in the direction sought with a large enough effect; inconclusive = small, poorly fitted or top-dose-only effect, or another doubt; inactive = no such curve, though single readings can be large; an effect the other way counts as inactive or inconclusive.

`O=C(NC[C@H]1O[C@@H](CO)[C@@H](O)[C@H]1N1CCN(c2ccc(F)cc2)CC1)c1ccccc1` gave 12-LOX inh inactive.
CN(C)Cc1nnc(C2CC(NC(=O)c3ccccc3-c3ncn[nH]3)C2)n1C (stereo unspecified) was read as 12-LOX inh inactive.
Screening OC(CNC1CCCc2ccccc21)COc1ccc2ccccc2c1 (stereo unspecified) returned TDP1 cell noCPT 21µM, TDP1 cell CPT inconclusive, IL1B secr inh inactive, HT1080-NT tox inactive, HT1080 IDH1KD tx inactive and 12-LOX inh inconclusive.
CN(Cc1cn[nH]c1-c1ccc(F)cc1)C(=O)c1ccccc1C1CCNC1 (stereo unspecified) was read as 12-LOX inh inactive.
`O=C(O)CC1(CC(=O)Nc2nccs2)CCCCC1` gave TDP1 cell noCPT inactive, TDP1 cell CPT inconclusive, IL1B secr inh inactive, HT1080-NT tox inactive, HT1080 IDH1KD tx inactive and 12-LOX inh inactive.
For CN(C(=O)c1ccccc1F)C(c1ccccc1)c1ccccc1 the results were TDP1 cell noCPT 16.4µM, TDP1 cell CPT 10.3µM, IL1B secr inh inactive, HT1080-NT tox inactive, HT1080 IDH1KD tx inactive and 12-LOX inh inactive.
Screening COc1ccccc1NC(=S)N1CCN(c2nc(-c3ccccc3)cs2)CC1 returned TDP1 cell noCPT 16µM, TDP1 cell CPT 18µM, IL1B secr inh inactive, HT1080-NT tox inactive, HT1080 IDH1KD tx inactive and 12-LOX inh inactive.
O=C(NC(c1ccc(-c2ccccc2)cc1)c1cnccn1)C1CCN(Cc2cccc(C(F)(F)F)c2)CC1 (stereo unspecified) was read as TDP1 cell noCPT 18µM, TDP1 cell CPT 26µM, IL1B secr inh -63, HT1080-NT tox inactive and HT1080 IDH1KD tx inconclusive.
COc1ccc(S(=O)(=O)N2CC[C@H]3NC(=O)N(c4ccc(C)cc4)C(=O)[C@H]32)cc1 was read as 12-LOX inh inactive.
Screening CCOc1ccccc1NC(=O)c1cn(C2CCCCC2)c(=O)c2c1c1ccccc1n2C returned TDP1 cell noCPT inconclusive, TDP1 cell CPT inconclusive and 12-LOX inh inactive.
O=C(c1ccc(Oc2ccc([N+](=O)[O-])cc2Cl)cc1)N1CCCC1 was read as TDP1 cell noCPT inconclusive, TDP1 cell CPT inconclusive, IL1B secr inh inactive, HT1080-NT tox inactive, HT1080 IDH1KD tx inactive and 12-LOX inh inactive.
Screening Cc1cccc(NC(=O)c2ccc(S(=O)(=O)N3CCCCCC3)cc2)n1 returned TDP1 cell noCPT 13µM, TDP1 cell CPT inactive, IL1B secr inh -70, HT1080-NT tox inactive, HT1080 IDH1KD tx inactive and 12-LOX inh inactive.
`CCN(CC)C(=O)CSc1nc2cc3c(cc2c(=O)n1Cc1ccc(OC)cc1)OCO3` gave TDP1 cell noCPT 18µM, TDP1 cell CPT 23µM, IL1B secr inh inactive, HT1080-NT tox inconclusive, HT1080 IDH1KD tx inactive and 12-LOX inh inactive.
CCSc1nnc(NC(=O)CSc2nc3c(c(=O)n2CC)SC(C)C3)s1 (stereo unspecified) was read as TDP1 cell noCPT 8.2µM, TDP1 cell CPT 13µM, IL1B secr inh inactive, HT1080-NT tox inactive, HT1080 IDH1KD tx inactive and 12-LOX inh inactive.
Screening Cc1ccc2c(c1)C(=O)C(=O)N2Cc1ccc(Cl)cc1 returned TDP1 cell noCPT 0.92µM, TDP1 cell CPT 0.73µM, IL1B secr inh inactive, HT1080-NT tox inconclusive, HT1080 IDH1KD tx inconclusive and 12-LOX inh inconclusive.
Screening CC(=O)Nc1ccc(Nc2nc(C)nc3c2oc2ccccc23)cc1 returned TDP1 cell noCPT inconclusive, TDP1 cell CPT inconclusive, IL1B secr inh inactive, HT1080-NT tox inconclusive, HT1080 IDH1KD tx inactive and 12-LOX inh inactive.
